Structures are written as SMILES. Several values for one entry are separate records, joined by “and”; a condition that tells them apart may be missing. Equal values may be shown once. Results filed as inconclusive are left out. The source holds several records for some structures; these can differ, active in one and inactive in another. Activity calls are given as the source filed them. Unless noted, the call rests on the fitted dose curve; in most records, active means well fitted curve in the direction sought with a large enough effect; inconclusive means small, poorly fitted or top-dose-only effect, or another doubt; inactive means no such curve, though single readings can be large; an effect the other way counts as inactive or inconclusive.

In test [1] the target is Catechol O-methyltransferase (Homo sapiens) (UniProt P21964). Nature of the test: Confirmatory Screen for Target Class Profiling of Small Molecule Inhibitors of Methyltransferases (AID 1745852; calls by dose curve; further: potency means the concentration at half of the fitted maximal effect; on activity change, negative = inhibition: on the % scale 0 is the no-effect control and ±100 the full control effect). Conditions: MTase-Glo luminescence, SAH detection, recombinant enzyme; measured here: COMT max response; stronger effect = lower value.
Test [2] has as its target Guanidinoacetate N-methyltransferase (Homo sapiens) (UniProt Q14353). The description is as above. To be noted: MTase-Glo luminescence, SAH detection, recombinant enzyme; activity change, negative = inhibition: at 57.3 µM (top of the series) unless noted.
Test [3] addresses Nicotinamide N-methyltransferase (Homo sapiens) (UniProt P40261). The test is described as above. Conditions: MTase-Glo luminescence, SAH detection, recombinant enzyme; measured here: NNMT max response; stronger effect = lower value.
Test [4] deals with Phenylethanolamine N-methyltransferase (Homo sapiens) (UniProt P11086). Described as above. To be noted: MTase-Glo luminescence, SAH detection, recombinant enzyme; measured here: PNMT max response; stronger effect = lower value.
Test [5] deals with Glutathione peroxidase 1 (Homo sapiens) (UniProt P07203). Briefly: Primary qHTS Assay for Inhibitors of Recombinant Selenoprotein Glutathione Peroxidase 1 (GPX1) (AID 1845191). Further: nearly all actives have a fitted effect of over 65% in size. Further: potency means the concentration at half of the fitted maximal effect. Conditions: recombinant GPX1, GR-coupled NADPH fluorescence, 15 min; series mostly up to 48.8 µM. The procedure, abridged:
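GR-coupled assay: compounds preincubated 30 min at room temperature with GPX1, then reaction started with CHP; final 10 nM GPX1, 1 mM GSH, 0.5 mM CHP, 0.5 mM NADPH, 100 nM GR, 0.01% BSA, pH 7.5 Tris buffer. NADPH fluorescence (340/450 nm) read at 0 and 15 min.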

The target in test [6] is Phospholipid hydroperoxide glutathione peroxidase GPX4 (Homo sapiens) (UniProt P36969). Nature of the test: Primary qHTS Assay for Inhibitors of Recombinant Selenoprotein Glutathione Peroxidase 4 (GPX4) (AID 1845192). Further: nearly all actives have a fitted effect of over 65% in size. Further: potency means the concentration at half of the fitted maximal effect. On activity change, negative = inhibition: on the % scale 0 is the no-effect control and ±100 the full control effect. Conditions: recombinant GPX4, GR-coupled NADPH fluorescence, 15 min; series mostly up to 50 µM. The procedure, abridged:
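GR-coupled assay: recombinant GPX4 preincubated 30 min with compound at room temperature; final 200 nM GPX4, 1 mM GSH, 0.5 mM cumene hydroperoxide, 0.5 mM NADPH, 100 nM GR, 0.01% BSA, pH 7.5 Tris. NADPH fluorescence (340/450 nm) read at 0 and 15 min.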
Background: Quantitative high-throughput screening tests each substance at several concentrations.

For test [7], the target named is Luciferin 4-monooxygenase (Photinus pyralis) (UniProt P08659). Nature of the test: Primary firefly luciferase (FLuc) qHTS assay for identification of artifact compounds. (AID 1845220). Further: nearly all actives have a fitted effect of over 60% in size.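 On activity change, negative = inhibition: plate controls were DMSO vehicle for no effect and no enzyme for full effect.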 Conditions: purified firefly luciferase, luminescence, 5 min; series mostly up to 54.1 µM. The procedure, abridged: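 D-luciferin and ATP (10 uM each, final) in Tris acetate buffer pH 7.6 were incubated with compounds for 15 min at room temperature. The reaction was started with 10 nM Photinus pyralis luciferase and luminescence read after 5 min. Percent inhibition was fitted to a 4-parameter Hill equation.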

Test [8] is described as follows: Primary fluorescence-based thiol-reactive (MSTI) qHTS assay for identification of artifact compounds. (AID 1845221).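 Further: thiol-reactive compounds lower the probe fluorescence signal; nearly all actives have a fitted effect of over 65% in size.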 To be noted: MSTI thiol-reactivity probe, 1 h; series mostly up to 53.8 µM. In outline: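 MSTI probe at 4 uM final in 2% DMSO/PBS pH 7.4; compounds, 1 h at room temperature in dark. Fluorescence Ex/Em 525/598 nm, normalised to Acetyl-MSTI and MSTI, fitted to 4-parameter Hill.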

Test [9] relates to Nanoluciferase (engineered Oplophorus gracilirostris luciferase). Nature of the test: Primary Nanoluciferase (NLuc) qHTS assay for identification of artifact compounds. (AID 1845222).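 Further: 0% = DMSO and -100% = no enzyme.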 To be noted: NLuc-conditioned medium, Nano-Glo luminescence, 5 min; series mostly up to 54.1 µM. In outline: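 Diluted conditioned medium from NLuc-expressing S16 cells treated with compounds for 15 min at room temperature, then Nano-Glo substrate added; luminescence read after 5 min. Percent inhibition versus no-enzyme and DMSO controls fitted to 4-parameter Hill equation.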

The nature of test [10]: Primary redox qHTS assay for identification of artifact compounds. (AID 1845223). Conditions: Amplex Red/HRP redox cycling with DTT, fluorescence; series mostly up to 53.8 µM. In outline: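 Amplex Red (25 uM) and HRP (250 mU/mL) in HBSS, with compounds for 15 min, then 250 uM DTT for 30 min, room temperature, dark. Fluorescence 525/598 nm read; normalized to DMSO and 10 uM DA3003; Hill fit.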

The nature of test [11]: Quantitative High-Throughput drug screen in 47 multiple myeloma cell lines against the NCATS MIPE library collection: FR4_PLB cell viability assay (AID 1918924; further: nearly all actives have a fitted effect of over 35% in size; further: potency means the concentration at half of the fitted maximal effect). To be noted: FR4_PLB myeloma cells viability, CellTiter-Glo ATP, 48 h; series mostly up to 45.8 µM. In outline: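 Myeloma cell lines, 500 cells per well, exposed to MIPE 4.0 library compounds for 48 h at 37C, 5% CO2. Viability from ATP by CellTiter-Glo luminescence; normalised to DMSO (100%) and media-only (0%) wells.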
Background: In ATP-based viability assays light output follows the ATP content of the culture.

Test [12] has as its target Rap guanine nucleotide exchange factor 3 (Homo sapiens) (UniProt O95398). Briefly: Confirmatory qHTS for agonist of cAMP-regulated guanine nucleotide exchange factor 3 (EPAC1) (AID 1645881).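 Further: EPAC1 catalysed release of BODIPY-GDP from Rap1B seen as fluorescence loss; nearly all actives have a fitted effect of over 75% in size.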 Conditions: EPAC1 Rap1B BODIPY-GDP exchange fluorescence, 100% = cAMP control response; series mostly up to 154 µM.
In test [13] the target is Rap guanine nucleotide exchange factor 4 (Homo sapiens) (UniProt Q8WZA2). Nature of the test: Confirmatory qHTS for agonist of cAMP-regulated guanine nucleotide exchange factor 4 (EPAC2) (AID 1645884).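 Further: nucleotide exchange releases bodipy-GDP from Rap1 and this lowers its fluorescence; on the % scale 0 is the no-effect control and ±100 the full control effect; nearly all actives have a fitted effect of over 65% in size.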 To be noted: EPAC2 GEF activity, Rap1B-BODIPY-GDP fluorescence, percent relative to cAMP agonist control; series mostly up to 154 µM.
Test [14] shares this target. Nature of the test: Confirmatory qHTS for antagonist of cAMP-regulated guanine nucleotide exchange factor 4 (EPAC2) (AID 1645885). Further: potency means the concentration at half of the fitted maximal effect; nearly all actives have a fitted effect of over 25% in size. Conditions: EPAC2 Rap1B-BODIPY-GDP exchange fluorescence, biochemical.
A short description of test [15]: NCATS anti-infectives library activity on HEK293 viability as a counter-qHTS vs the C. elegans viability qHTS (AID 1745854).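 Further: HEK293 cells exposed to compounds for 24 hr before the viability read; on the % scale 0 is the no-effect control and ±100 the full control effect.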 To be noted: HEK293 viability counter-screen; series mostly up to 41.8 µM. In outline: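 HEK293 cells (1,500/well) exposed 24 hr at 37C to 1:5 titrations, up to 41.7 uM final; counter-screen to a C. elegans viability qHTS. Viability by CellTiter-Glo luminescence after 10 min at room temperature; digitonin as control.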

A short description of test [16]: NCATS anti-infectives library activity on the primary C. elegans qHTS viability assay (AID 1745855; calls by dose curve). To be noted: C. elegans worm area imaging, day 7; series mostly up to 41.8 µM. The procedure, abridged:
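Viability read-out is GFP fluorescence of PE254-GFP-FLuc C. elegans, measured by laser cytometry (488 nm) at day 0, 3 and 7. Ten L1 worms per well were incubated 7 days at 21 °C with compounds and bacterial capsules in S medium.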

Sequence of Phospholipid hydroperoxide glutathione peroxidase GPX4 (Homo sapiens) (P36969 whole entry, looked up): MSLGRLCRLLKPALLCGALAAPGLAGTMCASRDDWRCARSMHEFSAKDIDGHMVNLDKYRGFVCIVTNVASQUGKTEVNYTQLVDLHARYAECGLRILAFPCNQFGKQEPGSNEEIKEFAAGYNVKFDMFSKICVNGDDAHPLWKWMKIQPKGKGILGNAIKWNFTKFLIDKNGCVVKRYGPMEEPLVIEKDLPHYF
Sequence of Catechol O-methyltransferase (Homo sapiens) (P21964 whole entry, looked up): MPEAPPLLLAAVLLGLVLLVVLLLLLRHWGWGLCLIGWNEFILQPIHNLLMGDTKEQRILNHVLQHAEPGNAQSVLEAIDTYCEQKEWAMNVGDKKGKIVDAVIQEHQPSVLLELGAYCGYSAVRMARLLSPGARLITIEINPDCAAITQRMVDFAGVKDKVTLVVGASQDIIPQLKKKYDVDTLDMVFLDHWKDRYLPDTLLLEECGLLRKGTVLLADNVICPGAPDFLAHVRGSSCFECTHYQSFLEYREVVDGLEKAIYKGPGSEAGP
Sequence of Phenylethanolamine N-methyltransferase (Homo sapiens) (P11086 whole entry, looked up): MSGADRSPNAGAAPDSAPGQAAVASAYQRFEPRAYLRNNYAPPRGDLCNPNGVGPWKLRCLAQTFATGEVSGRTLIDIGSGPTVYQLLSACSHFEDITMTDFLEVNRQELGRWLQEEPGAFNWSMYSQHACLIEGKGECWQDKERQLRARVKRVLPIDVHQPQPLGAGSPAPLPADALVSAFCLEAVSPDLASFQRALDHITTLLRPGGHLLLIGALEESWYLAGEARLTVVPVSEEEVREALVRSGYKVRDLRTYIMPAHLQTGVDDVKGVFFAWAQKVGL
Sequence of Nicotinamide N-methyltransferase (Homo sapiens) (P40261 whole entry, looked up): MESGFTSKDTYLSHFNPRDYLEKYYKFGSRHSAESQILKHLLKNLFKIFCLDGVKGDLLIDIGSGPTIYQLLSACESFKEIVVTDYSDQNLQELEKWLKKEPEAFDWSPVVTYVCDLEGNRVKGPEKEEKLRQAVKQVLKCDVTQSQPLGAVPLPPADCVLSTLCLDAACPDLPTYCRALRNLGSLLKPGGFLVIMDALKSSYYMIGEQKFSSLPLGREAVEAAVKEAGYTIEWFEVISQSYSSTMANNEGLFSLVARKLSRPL
Sequence of Glutathione peroxidase 1 (Homo sapiens) (P07203 whole entry, looked up): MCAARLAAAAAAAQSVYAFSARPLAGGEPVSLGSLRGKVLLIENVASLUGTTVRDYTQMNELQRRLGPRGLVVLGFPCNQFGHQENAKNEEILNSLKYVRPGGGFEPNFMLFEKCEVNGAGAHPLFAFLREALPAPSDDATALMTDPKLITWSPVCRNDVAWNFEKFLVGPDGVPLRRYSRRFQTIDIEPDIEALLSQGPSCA
Sequence of Rap guanine nucleotide exchange factor 4 (Homo sapiens) (Q8WZA2 whole entry, looked up): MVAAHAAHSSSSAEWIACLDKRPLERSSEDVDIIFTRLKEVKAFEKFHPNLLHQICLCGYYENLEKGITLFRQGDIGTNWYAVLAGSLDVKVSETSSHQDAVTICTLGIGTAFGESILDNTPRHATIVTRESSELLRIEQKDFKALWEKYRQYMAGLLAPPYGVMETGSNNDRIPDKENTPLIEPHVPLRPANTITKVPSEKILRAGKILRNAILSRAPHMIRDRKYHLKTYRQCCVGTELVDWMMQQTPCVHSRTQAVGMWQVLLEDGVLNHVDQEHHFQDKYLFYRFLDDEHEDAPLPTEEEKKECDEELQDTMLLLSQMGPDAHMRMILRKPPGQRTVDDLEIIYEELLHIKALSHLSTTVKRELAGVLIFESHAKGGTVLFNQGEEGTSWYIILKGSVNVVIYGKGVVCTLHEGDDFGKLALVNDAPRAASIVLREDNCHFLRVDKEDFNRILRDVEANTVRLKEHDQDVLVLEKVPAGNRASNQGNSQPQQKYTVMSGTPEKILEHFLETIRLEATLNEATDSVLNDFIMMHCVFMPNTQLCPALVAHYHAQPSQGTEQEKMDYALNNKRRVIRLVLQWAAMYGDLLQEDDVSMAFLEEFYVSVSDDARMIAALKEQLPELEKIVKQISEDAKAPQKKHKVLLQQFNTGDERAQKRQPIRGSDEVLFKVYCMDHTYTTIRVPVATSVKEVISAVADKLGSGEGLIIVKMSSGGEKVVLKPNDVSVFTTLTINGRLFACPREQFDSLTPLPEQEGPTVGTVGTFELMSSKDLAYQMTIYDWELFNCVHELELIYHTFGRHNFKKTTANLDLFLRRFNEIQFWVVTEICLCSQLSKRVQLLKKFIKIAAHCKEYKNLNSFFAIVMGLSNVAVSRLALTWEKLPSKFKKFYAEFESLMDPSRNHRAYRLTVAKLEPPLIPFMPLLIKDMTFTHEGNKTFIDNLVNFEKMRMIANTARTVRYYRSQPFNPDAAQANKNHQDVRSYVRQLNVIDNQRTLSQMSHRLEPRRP
Sequence of Rap guanine nucleotide exchange factor 3 (Homo sapiens) (O95398 whole entry, looked up): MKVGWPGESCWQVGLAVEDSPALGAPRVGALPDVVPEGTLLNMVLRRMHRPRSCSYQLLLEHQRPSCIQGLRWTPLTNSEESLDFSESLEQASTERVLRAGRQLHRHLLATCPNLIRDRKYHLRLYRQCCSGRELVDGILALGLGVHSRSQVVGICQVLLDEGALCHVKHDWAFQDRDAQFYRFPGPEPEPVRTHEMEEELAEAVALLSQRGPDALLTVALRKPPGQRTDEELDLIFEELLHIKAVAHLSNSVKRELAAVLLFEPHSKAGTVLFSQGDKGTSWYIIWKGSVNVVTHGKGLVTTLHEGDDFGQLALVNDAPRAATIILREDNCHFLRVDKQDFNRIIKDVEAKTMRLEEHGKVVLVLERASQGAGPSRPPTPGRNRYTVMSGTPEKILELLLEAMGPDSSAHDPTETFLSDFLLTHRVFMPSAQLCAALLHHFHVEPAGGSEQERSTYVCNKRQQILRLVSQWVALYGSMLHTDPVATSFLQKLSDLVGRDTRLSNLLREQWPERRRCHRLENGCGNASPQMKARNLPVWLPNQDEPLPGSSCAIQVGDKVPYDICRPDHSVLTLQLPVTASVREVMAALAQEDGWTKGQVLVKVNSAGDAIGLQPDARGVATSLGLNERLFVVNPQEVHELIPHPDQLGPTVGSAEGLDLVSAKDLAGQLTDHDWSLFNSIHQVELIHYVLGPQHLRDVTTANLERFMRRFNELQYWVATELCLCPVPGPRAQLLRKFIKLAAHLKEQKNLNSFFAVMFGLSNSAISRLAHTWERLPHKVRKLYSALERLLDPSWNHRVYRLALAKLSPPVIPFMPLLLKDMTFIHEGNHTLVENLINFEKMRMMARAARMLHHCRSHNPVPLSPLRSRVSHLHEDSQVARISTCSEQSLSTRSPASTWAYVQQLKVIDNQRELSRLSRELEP

In the case of `Cn1c(CNc2ccc(C(=N)N)cc2)nc2cc(C(=O)N(CCC(=O)O)c3ccccn3)ccc21`, the activity was -2.15% in test [1], -1.22% in test [3] and -0.426% in test [4]. Moreover, the activity change, negative = inhibition in test [2] is 1.99%. Also, the Potency result in [5], in test [6], in [7], in test [8], in test [9] and in [10] was “inactive” throughout. For the same compound, in test [11], the Potency result is “inactive”.
Take `CC(C)(C)NC(=O)[C@H]1CN(Cc2cccnc2)CCN1C[C@@H](O)C[C@@H](Cc1ccccc1)C(=O)N[C@H]1c2ccccc2C[C@H]1O`: the outcome in test [12] and in test [13] was “inactive” each time. Moreover, in test [14], the Potency is 44.1 µM (active).
`Cc1cc(Nc2cc(N3CCN(C)CC3)nc(Sc3ccc(NC(=O)C4CC4)cc3)n2)n[nH]1`: the results for the activity in [1], in test [3] and in test [4] were -3.34%, -2.46% and -1.21%, respectively. In test [2], the activity change, negative = inhibition was -2.28%. Further, the Potency result in [5], in test [6], in test [7], in [8] and in test [9] was “inactive” each time.
Turning to `N#Cc1c(O)c2c(-c3ccc(-c4ccccc4O)cc3)csc2[nH]c1=O`, the values for the activity in test [1], in test [3] and in test [4] were 1.41%, -31.1% and -7.68%, respectively. The activity change, negative = inhibition in [2] came out at 0%. Further, the Potency in test [5] is 12.8 µM (active) and inactive. The Potency entry in test [6] and in [8] was “inactive” each time.
With `Nc1nccc(Oc2ccc(NC(=O)c3c[nH]cc(-c4ccc(F)cc4)c3=O)cc2F)c1Cl`, the results for the activity in [1], in test [3] and in test [4] were -3.16%, -55.9% and -3%, respectively. Moreover, the activity change, negative = inhibition in test [2] was -6.18%. The Potency result in test [5], in test [6], in test [8], in [9] and in test [10] was “inactive” throughout.
For the compound `Nc1ncnc2c1c(-c1cnc3[nH]ccc3c1)nn2C1CCCC1`, the values for the activity in test [1], in [3] and in [4] were -9.35%, -56.1% and -52.4%, respectively. In addition, in test [2], the activity change, negative = inhibition is 0.397%. For the same compound, the Potency result in test [5], in test [6], in test [8], in test [9] and in test [10] was “inactive” in each case.
As for `O=C(CCCCCCNC(=O)c1cnc(N(c2ccccc2)c2ccccc2)nc1)NO`, the Potency result in test [15], in [5], in [6], in [7], in test [8] and in [9] was “inactive” each time.
As for `O=C(c1ccc(Nc2nccc(-c3cc4ccccc4s3)n2)cc1)N1CCC(N2CCCC2)CC1`, the activity in test [1] is -18.2%; in test [3] it was -19.2%; in test [4], -17.2%. Also, in test [2], the activity change, negative = inhibition was -6.01%. In addition, the Potency entry in test [5], in [6], in test [7], in test [8] and in test [10] was “inactive” throughout. Besides, the Potency in [11] was 13.2 µM (active).
`CC(C)c1cc(-c2n[nH]c(=O)n2-c2ccc3c(ccn3C)c2)c(O)cc1O`: the activity in [1] was -27.7%; in test [3], -33.4%; in test [4], -21.8%. Also, the Potency in [2] was 30.4 µM (active). Further, the Potency result in [5], in test [6], in [8], in test [9] and in [10] was “inactive” in each case.
Take `NC(=O)c1cccc2cn(-c3ccc([C@@H]4CCCNC4)cc3)nc12`: the Potency entry in test [15], in [7], in test [8], in [9] and in test [10] was “inactive” throughout. Moreover, the Potency is 18.3 µM (active) and 22.7 µM (active) in test [5]; 16.1 µM (active) in [6].
Turning to `Cc1nc(Nc2n[nH]c3c2CN(C(=O)N[C@H](CN(C)C)c2ccccc2)C3(C)C)c2sccc2n1`, the results for the activity in test [1], in test [3] and in [4] were -6.29%, -22.7% and -1.08%, respectively. Also, the results for the Potency in test [2] and in test [11] were 0.0061 µM (active) and 0.833 µM (active), respectively. Moreover, the Potency entry in test [5], in test [6], in test [8], in [9] and in test [10] was “inactive” each time.
Turning to `Nc1ccccc1NC(=O)c1ccc(CNC(=O)OCc2cccnc2)cc1`, the Potency result in [15], in test [5], in [6], in test [7], in test [8] and in test [9] was “inactive” in each case. Further, in [10], the Potency entry was “inactive”. The Potency in test [11] was 2.96 µM (active).
In the case of `OCCCNc1cc(-c2ccnc(Nc3cccc(Cl)c3)n2)ccn1`, the activity is -80.2% in [1], -65.5% in [3] and -82.3% in [4]. For the same compound, the Potency in test [2] is 10.8 µM (active). Besides, the Potency entry in test [5], in test [6], in test [7], in test [8], in test [9] and in [10] was “inactive” throughout.
As for `Nc1ncnc2c1c(-c1cccc(OCc3ccccc3)c1)cn2C1CC(CN2CCCC2)C1` (stereo not drawn), the activity in [1] was -58.1%; in test [3], -68.2%; in test [4] it was -98.1%. Besides, the Potency in test [2] was 27.1 µM (active). The Potency result in [5], in test [6], in test [7], in test [8], in [9] and in test [10] was “inactive” each time.
Take `CNC(=O)CN1CCC(Oc2cc3c(Nc4cccc(Cl)c4F)ncnc3cc2OC)CC1`: the activity in [1] is -36%; in [3], -23.1%; in [4], -49.9%. The Potency in test [2] is 42.9 µM (active). Moreover, the Potency result in test [5], in test [6], in [7], in test [8] and in test [9] was “inactive” in each case.
In the case of `Cc1c(C)n(Cc2ccc(-c3ccccc3C(=O)O)cc2)c2ccc(C(=O)N[C@@H](C)c3ccc([N+](=O)[O-])cc3)cc12`, the activity in test [1] is -7.34%; in test [3], -14.9%; in [4] it was -11.9%. Besides, the activity change, negative = inhibition in test [2] is -10.2%. The Potency result in test [5], in test [8], in test [9], in test [10] and in test [11] was “inactive” in each case. Moreover, the Potency in [6] is 9.04 µM (active).
As to `Cc1cc(Nc2nc(N[C@@H](C)c3ccc(F)cc3)c(C#N)cc2F)n[nH]1`, the activity in test [1] is -4.92%; in test [3] it was -35.7%; in test [4] it was -6.34%. Moreover, in [2], the activity change, negative = inhibition was found to be 0%. Also, the Potency entry in test [16], in test [5], in [6], in test [7], in test [8] and in test [9] was “inactive” in each case. Besides, the Potency entry in test [10] was “inactive”.

The values above are taken from PubChem BioAssay (NCATS).
